Source: PubChem BioAssay (Tox21)
“And” between values parts separate entries of the source, which are not always exact repeats. Equal entries are not always repeated. Inconclusive results are not listed. Where a call stands in place of a potency, no number is given. Some compounds were tested as several samples or in several runs, with calls that do not always agree. The source made the active and inactive calls. Calls follow the shape of the dose curve; as a rule, active = well fitted curve in the direction sought with a large enough effect in the repeat runs; inconclusive = weak or mixed curves; inactive = no such curve, though single readings can be large; an effect the other way counts as inactive or inconclusive.

Test: qHTS RealTime-Glo MT Cell Viability Assay in HepG2 cells - 24 hour (AID 1224867)
Conditions: RealTime-Glo luminescence; series mostly up to 76.8 µM; activity change, negative = cytotoxicity: at the top concentration
Summary of the method: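 Compound treatment began 5 h after plating HepG2 cells (600/well) with NanoLuc luciferase and prosubstrate. Plates stayed at 37 C for 40 h; luminescence was captured at six time points, 0 h through 40 h.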
Also: nearly all actives have a fitted effect of over 50% in size.

SMILES	Potency	activity change, negative = cytotoxicity
COC(=O)/C=C/c1ccccc1	inactive	–
CC(C)(C)NCC(O)c1cc(O)cc(O)c1 (stereo not given)	–	0.749% [at 35.3 µM] (inactive)
CC(=O)OCC1=C(C(=O)O)N2C(=O)[C@@H](NC(=O)Cc3cccs3)[C@H]2SC1	–	3.84% [at 35.3 µM] (inactive)
COC(=O)c1cccc(C(=O)OC)c1	inactive	–
CC(=O)Nc1ccc(C(=O)CCl)cc1	–	0.729% (inactive)
[Cl][In]([Cl])[Cl]	inactive	–
O	inactive	–
C=C(C)C(=O)O	inactive	–
O=C(Cl)c1cccc(C(=O)Cl)c1	inactive	–
CC(=O)C1=C(C)[C@@H]2C[C@@]3(C1)[C@H](C)CC[C@H]3C2(C)C	inactive	–
C#CC(C)(CC)OC(=O)c1ccccc1C(=O)O (stereo not given)	–	1.48% [at 35.3 µM] (inactive)
O=C(O)CP(=O)(O)O	–	0.188% [at 35.3 µM] (inactive)
O=C(O)c1cn(-c2ccc(F)cc2)c2cc(N3CCNCC3)c(F)cc2c1=O	inactive	–
CC(=O)O[C@]1(C(C)=O)CC[C@H]2[C@@H]3C[C@H](C)C4=CC(=O)CC[C@]4(C)[C@H]3CC[C@@]21C	inactive	–
CCCN[C@H]1CCc2nc(N)sc2C1	inactive	–

Test: qHTS RealTime-Glo MT Cell Viability Assay in HEK293 cells - 32 hour (AID 1224868); also: potency is read from the fitted curve at half-maximal effect; as to activity change, negative = cytotoxic: top concentration of the series differs between compounds
Conditions: RealTime-Glo luminescence; series mostly up to 76.8 µM; activity change, negative = cytotoxic: at the top concentration
Summary of the method: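 Quantitative high-throughput screen of the Tox21 10K library in HEK293: cells and RealTime-Glo reagents plated together, compound added at 5 h, luminescence monitored through 40 h at 37 C.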

SMILES	Potency	activity change, negative = cytotoxic
CCOc1ccccc1C(N)=O	inactive	–
C/C=C/c1ccc(OCC)c(O)c1	inactive	–
Nc1nc(=S)c2[nH]cnc2[nH]1	23.9 µM (active) and 19.5 µM (active)	–
O=C1Nc2ccccc2C1(c1ccc(O)cc1)c1ccc(O)cc1	49 µM (active) and inactive	–
CC[C@]1(O)C[C@@H]2CN(CCc3c([nH]c4ccccc34)[C@@](C(=O)OC)(c3cc4c(cc3OC)N(C)[C@H]3[C@@](O)(C(=O)OC)[C@H](OC(C)=O)[C@]5(CC)C=CCN6CC[C@]43[C@@H]65)C2)C1	16.9 nM (active) and 4.8 nM (active)	–
CCN(CC)c1ccc2c(C)cc(=O)oc2c1	34.9 µM (active)	–
NCCO	–	-3.4% (inactive)
CC(=O)OCCOCCOCCOC(C)=O	inactive	–
CC(C)(C)NC(=O)[C@@H]1CN(Cc2cccnc2)CCN1C[C@@H](O)C[C@@H](Cc1ccccc1)C(=O)N[C@H]1c2ccccc2C[C@H]1O	inactive	–
COC(=O)/C=C/c1ccccc1	–	8.32% (inactive)
CC(C)(C)NCC(O)c1cc(O)cc(O)c1 (stereo not given)	–	1.73% [at 35.3 µM] (inactive)
Cc1ccnc2c1NC(=O)c1cccnc1N2C1CC1	inactive	–
CC(=O)OCC1=C(C(=O)O)N2C(=O)[C@@H](NC(=O)Cc3cccs3)[C@H]2SC1	–	1.32% [at 35.3 µM] (inactive)
CC(=O)Nc1ccc(C(=O)CCl)cc1	inactive and 24.5 µM (active)	–
OCCN1CCNCC1	7.9 µM (active)	–
O	inactive	–
O=C(Cl)c1cccc(C(=O)Cl)c1	inactive	–
CC(=O)C1=C(C)[C@@H]2C[C@@]3(C1)[C@H](C)CC[C@H]3C2(C)C	inactive	–
CCCCOCCOC(=O)c1ccccc1C(=O)OCCOCCCC	–	-20.5% (inactive)
O=C(O)CP(=O)(O)O	–	-5.01% [at 35.3 µM] (inactive)
c1ccc2cc3c(ccc4ccccc43)cc2c1	–	1.69% (inactive)
CC(=O)O[C@]1(C(C)=O)CC[C@H]2[C@@H]3C[C@H](C)C4=CC(=O)CC[C@]4(C)[C@H]3CC[C@@]21C	19.5 µM (active) and 10.7 µM (active)	–

Test: A CellTox Green Cytotoxicity Assay to monitor cytotoxicity in HEK293 cells - 0 hour (AID 1224869); also: potency is read from the fitted curve at half-maximal effect
Conditions: CellTox Green fluorescence; series mostly up to 76.8 µM; cytotoxicity: at the top concentration
Summary of the method: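 Seeding of HEK293 cells together with cytotoxicity dye preceded a 5 h incubation at 37 C/5% CO2. Test compounds in DMSO were then added and fluorescence monitored across 40 h.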

SMILES	Potency	cytotoxicity
CCOc1ccccc1C(N)=O	inactive	–
C/C=C/c1ccc(OCC)c(O)c1	inactive	–
Nc1nc(=S)c2[nH]cnc2[nH]1	inactive	–
O=c1n(CC2CO2)c(=O)n(CC2CO2)c(=O)n1CC1CO1 (stereo not given)	inactive	–
CCc1ccc(C(c2ccc(CC)cc2)C(Cl)Cl)cc1	inactive	–
CCC[C@H](N[C@@H](C)C(=O)N1[C@H](C(=O)O)C[C@@H]2CCCC[C@@H]21)C(=O)OCC	inactive	–
O=C1Nc2ccccc2C1(c1ccc(O)cc1)c1ccc(O)cc1	inactive	–
CC[C@]1(O)C[C@@H]2CN(CCc3c([nH]c4ccccc34)[C@@](C(=O)OC)(c3cc4c(cc3OC)N(C)[C@H]3[C@@](O)(C(=O)OC)[C@H](OC(C)=O)[C@]5(CC)C=CCN6CC[C@]43[C@@H]65)C2)C1	inactive	–
CCCCCCC(O)CCCCCCCCCCC(=O)O (stereo not given)	inactive	–
CCN(CC)c1ccc2c(C)cc(=O)oc2c1	inactive	–
NCCO	inactive	–
CC(=O)OCCOCCOCCOC(C)=O	inactive	–
O=C(O)c1cccc(C(=O)O)c1	inactive	–
C=C(C)C1CC=C(C)C(OC(C)=O)C1 (stereo not given)	inactive	–
O=C(Oc1ccccc1)c1ccccc1O	inactive	–
CCC(=O)/C=C/C1C(C)=CCCC1(C)C (stereo not given)	inactive	–
CC(C)(C)NC(=O)[C@@H]1CN(Cc2cccnc2)CCN1C[C@@H](O)C[C@@H](Cc1ccccc1)C(=O)N[C@H]1c2ccccc2C[C@H]1O	inactive	–
COC(=O)/C=C/c1ccccc1	inactive and 21.9 µM (active)	–
CC(C)(C)NCC(O)c1cc(O)cc(O)c1 (stereo not given)	–	-0.315% [at 35.3 µM] (inactive)

SMILES	Potency	cytotoxicity
Cc1ccnc2c1NC(=O)c1cccnc1N2C1CC1	inactive	–
NC(=Nc1ccccc1)Nc1ccccc1	inactive	–
CC(=O)OCC1=C(C(=O)O)N2C(=O)[C@@H](NC(=O)Cc3cccs3)[C@H]2SC1	–	1.22% [at 35.3 µM] (inactive)
COC(=O)c1cccc(C(=O)OC)c1	inactive and 43.6 µM (active)	–
Cc1cccc(O)c1C	–	1.27% (inactive)
CC(=O)Nc1ccc(C(=O)CCl)cc1	inactive	–
OCCN1CCNCC1	inactive	–
[Cl][In]([Cl])[Cl]	inactive	–
O	inactive	–
C=C(C)C(=O)O	inactive	–
O=C(Cl)c1cccc(C(=O)Cl)c1	inactive	–
CC(=O)C1=C(C)[C@@H]2C[C@@]3(C1)[C@H](C)CC[C@H]3C2(C)C	inactive	–
C#CC(C)(CC)OC(=O)c1ccccc1C(=O)O (stereo not given)	–	18.8% [at 35.3 µM] (inactive)
CCCCOCCOC(=O)c1ccccc1C(=O)OCCOCCCC	inactive	–
O=C(O)CP(=O)(O)O	–	0.426% [at 35.3 µM] (inactive)
c1ccc2cc3c(ccc4ccccc43)cc2c1	inactive	–
O=C(O)c1cn(-c2ccc(F)cc2)c2cc(N3CCNCC3)c(F)cc2c1=O	inactive	–
CC(=O)O[C@]1(C(C)=O)CC[C@H]2[C@@H]3C[C@H](C)C4=CC(=O)CC[C@]4(C)[C@H]3CC[C@@]21C	inactive	–
CCCN[C@H]1CCc2nc(N)sc2C1	inactive	–
